Records with an inconclusive call do not appear. The source made the active and inactive calls. Calls come from the whole dose curve; as a rule, active = well fitted inhibition curve with a large enough effect; inconclusive = small, poorly fitted or top-dose-only effect; inactive = flat fitted curve, though single readings scatter.
Columns and labels:
Assay in all cases: qHTS profiling for inhibitors of Plasmodium falciparum proliferation (AID 504749); note: nearly all actives have a fitted effect of over 60% in size
Settings in all cases: P. falciparum in erythrocytes, SYBR Green DNA, 72 h; series mostly up to 28.7 µM
CP286 = test system: CP286
In short: (§1)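 In a 72 h erythrocytic culture (37 C, humidified, 5% CO2) at 2.5% hematocrit and 0.3% starting parasitemia, compounds were tested; SYBR Green I in detergent lysis buffer stained parasite DNA overnight.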

CP291 = test system: CP291
In short: as §1

CP297 = test system: CP297
In short: as §1

CP305 = test system: CP305
In short: as §1

CP315 = test system: CP315
In short: as §1

CP325 = test system: CP325
In short: as §1

CP329 = test system: CP329
In short: as §1

CP335 = test system: CP335
In short: as §1

DFO2036 = test system: DFO2036
In short: as §1

DIV14 = test system: DIV14
In short: as §1

Measured: Potency
Potency is the fitted concentration of half-maximal effect.

N[C@@H](Cc1cc(I)c(Oc2cc(I)c(O)c(I)c2)c(I)c1)C(=O)O
inactive: all assays above

Cn1c(NCCN(CCO)CCCc2ccc([N+](=O)[O-])cc2)cc(=O)n(C)c1=O
inactive: all assays above

CNC[C@H](O)c1ccc(O)c(O)c1
not listed: CP335
inactive: all other assays above

COC1=C(OC)C(=O)C(CCCCCCCCCCO)=C(C)C1=O
inactive: all assays above

COc1cc2c(cc1OC)C1CC(=O)C(CC(C)C)CN1CC2 (stereo unspecified)
inactive: all assays above

O=C1c2ccccc2-c2n[nH]c3cccc1c23
not listed: CP335
inactive: all other assays above

CC1(C)CCC(C)(C)c2cc(NC(=O)c3ccc(C(=O)O)cc3)ccc21
inactive: all assays above

CCOc1cc(CC(=O)N[C@@H](CC(C)C)c2ccccc2N2CCCCC2)ccc1C(=O)O
inactive: all assays above

CC(C)c1ccc2oc3nc(N)c(C(=O)O)cc3c(=O)c2c1
inactive: all assays above

CCCc1cc(=O)[nH]c(=S)[nH]1
inactive: all assays above

O=C(NC(Cc1cc(=O)[nH]c2ccccc12)C(=O)O)c1ccc(Cl)cc1 (stereo unspecified)
inactive: all assays above

O=C(O)c1cccc(-c2noc(-c3ccccc3F)n2)c1
inactive: all assays above

CN(C)c1ccc2nc3ccc(=[N+](C)C)cc-3sc2c1
active: CP286 0.0126 µM | CP291 0.0536 µM | CP297 0.0675 µM | CP305 0.0213 µM | CP315 0.151 µM | CP325 0.0478 µM | CP329 0.0601 µM | CP335 0.0379 µM | DFO2036 0.0708 µM | DIV14 0.0269 µM

CC(S)C(=O)NCC(=O)O (stereo unspecified)
inactive: all assays above

CNC[C@@H](O)[C@@H](O)[C@H](O)[C@H](O)CO
not listed: CP325
inactive: all other assays above

O=C(O)c1cccnc1Nc1cccc(C(F)(F)F)c1
inactive: all assays above

Oc1ccc(OCc2ccccc2)cc1
not listed: CP305
inactive: all other assays above

CCCOc1ccc2nc(NC(=O)OC)[nH]c2c1
inactive: all assays above

NNc1nncc2ccccc12
active: DIV14 6.42 µM
inactive: CP291 | CP297 | CP315 | CP329

O=C1CCc2ccc(OCCCCN3CCN(c4cccc(Cl)c4Cl)CC3)cc2N1
not listed: CP286 | CP335 | DFO2036
inactive: all other assays above

Cc1nc2n(c(=O)c1CCN1CCC(c3noc4cc(F)ccc34)CC1)CCCC2
not listed: CP286 | CP335 | DIV14
inactive: all other assays above

C[Se]CCC(N)C(=O)O (stereo unspecified)
not listed: CP297
inactive: all other assays above

Cc1cc(=O)c2c(O)c3c(O)cc(=O)c4c3c3c(cc(O)c1c23)C(C)(C)C=4O
active: CP286 1.58 µM | CP291 2.69 µM | CP305 3.38 µM | CP329 2.13 µM | CP335 2.39 µM | DFO2036 1.12 µM | DIV14 2.39 µM

Cc1cc(=O)oc2cc(O)ccc12
inactive: CP291 | CP305 | CP315 | CP325 | CP329 | DIV14

Cc1nc(Nc2ncc(C(=O)Nc3c(C)cccc3Cl)s2)cc(N2CCN(CCO)CC2)n1
not listed: CP286 | CP297 | DIV14
inactive: all other assays above

Cc1cc(C2CCCCC2)n(O)c(=O)c1
active: CP297 7.21 µM | CP305 5.73 µM | CP315 2.28 µM | CP325 5.73 µM

Nc1nc(Cl)nc2c1ncn2[C@H]1C[C@H](O)[C@@H](CO)O1
inactive: CP286 | DFO2036

Cc1c(C(=O)NN2CCCCC2)nn(-c2ccc(Cl)cc2Cl)c1-c1ccc(Cl)cc1
active: CP297 19 µM | DIV14 13.5 µM

O=C(OC1C[C@H]2CC[C@@H](C1)[N+]21CCCC1)C(O)(c1ccccc1)c1ccccc1 (stereo partly specified)
active: CP286 3.98 µM | CP305 4.26 µM | CP329 4.78 µM | CP335 4.26 µM

C=CCc1cc(OC)c(O)c(C(=O)NCCO)c1
not listed: CP291
inactive: all other assays above

CN(c1nccc(=O)[nH]1)C1CCN(c2nc3ccccc3n2Cc2ccc(F)cc2)CC1
inactive: CP286 | CP291 | CP305 | CP329 | CP335 | DFO2036

CCCCC(CC)COC(=O)C(C#N)=C(c1ccccc1)c1ccccc1 (stereo unspecified)
inactive: CP305 | CP315 | CP325 | CP329 | DIV14

CCCCCCCCOc1ccccc1C(=O)Nc1ccc(C(=O)OCC[N+](C)(CC)CC)cc1
active: CP286 6.31 µM | CP335 6.01 µM | DFO2036 8.91 µM

CCCCCCCCCCCCCCCCCCCCCCO
not listed: CP291
inactive: all other assays above

CCc1nc(N)nc(N)c1-c1ccc(Cl)cc1
inactive: CP286 | CP291 | CP305 | CP315 | CP325 | DFO2036

COCCCOc1ccnc(CS(=O)c2nc3ccccc3[nH]2)c1C (stereo unspecified)
not listed: CP297 | DIV14
inactive: all other assays above

COc1ccc2cc([C@H](C)C(=O)O)ccc2c1
not listed: CP286 | CP335
inactive: all other assays above

CN1CCC(=C2c3ccccc3CCc3sccc32)CC1
active: DIV14 4.78 µM
inactive: CP297 | CP315 | CP329

Cc1ncc([N+](=O)[O-])n1CC(C)O (stereo unspecified)
not listed: CP297
inactive: all other assays above

CCN(CCO)CCCC(C)Nc1ccnc2cc(Cl)ccc12 (stereo unspecified)
inactive: CP305 | CP315 | CP325 | CP329 | CP335 | DFO2036

N=C(N)c1ccc2cc(OC(=O)c3ccc(N=C(N)N)cc3)ccc2c1
active: CP286 4.47 µM | CP305 4.78 µM | DIV14 7.57 µM

c1ccc2[nH]c(-c3cscn3)nc2c1
not listed: CP297
inactive: all other assays above

C=C(c1ccc(C(=O)O)cc1)c1cc2c(cc1C)C(C)(C)CCC2(C)C
not listed: CP286 | CP335 | DIV14
inactive: all other assays above

O=C(CS(=O)Cc1ccco1)NCC=CCOc1cc(CN2CCCCC2)ccn1 (stereo unspecified)
not listed: CP297
inactive: all other assays above

CC1=C(C)C(=O)C(C(CCCCCC(=O)O)c2ccccc2)=C(C)C1=O (stereo unspecified)
not listed: CP297 | CP315 | DIV14
inactive: all other assays above

Cc1ccc(NC(=O)c2ccc(CN3CCN(C)CC3)cc2)cc1Nc1nccc(-c2cccnc2)n1
active: CP286 11.2 µM | DIV14 15.1 µM

Reference: PubChem BioAssay (NCATS)
